{
  "source": "PubChem BioAssay (NCATS)",
  "key": {"[1]": {"assay": "Cellular Toxicity (caspase-3) Hek293 (AID 664);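 further: cells exposed to compound for 16 h at 37 °C before readout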", "how_it_was_run": "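Apoptosis readout: Caspase-Glo 3/7 signal in human HEK293 cells following 16-hour compound incubation. Responses scaled between DMSO baseline and 100 uM tamoxifen.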"}, "[2]": {"assay": "Cellular Toxicity (caspase-3) N2a (AID 665);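 further: compound exposure lasted 16 h at 37 °C before readout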", "how_it_was_run": "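Concentration-response qHTS: compound-induced caspase-3/7 luminescence in N2a cells (16 h, 37 °C), relative to DMSO and 10 uM staurosporine controls; AC50 obtained using the standard Hill equation.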"}, "[3]": {"assay": "Cellular Toxicity (caspase-3) NIH 3T3 (AID 666)", "how_it_was_run": "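Activity: caspase-3/7 induction, NIH 3T3 cells, 16 hr treatment at 37°C, luminescent Caspase-Glo detection; AC50 via Hill equation.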"}, "[4]": {"assay": "Cellular Toxicity (caspase-3) Renal Proximal Tubule (AID 667);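 further: cells exposed to compound for 16 hours at 37 °C before detection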", "how_it_was_run": "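AC50 derived by standard Hill fit of concentration-response data, normalized between DMSO basal and 10 uM staurosporine as 100% stimulation. Cells: primary rat kidney proximal tubule, 16 h treatment at 37 °C.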"}, "[5]": {"molecular_target": "Cytochrome P450 2C9 (Homo sapiens) (UniProt P11712)", "sequence (P11712 whole entry, looked up)": "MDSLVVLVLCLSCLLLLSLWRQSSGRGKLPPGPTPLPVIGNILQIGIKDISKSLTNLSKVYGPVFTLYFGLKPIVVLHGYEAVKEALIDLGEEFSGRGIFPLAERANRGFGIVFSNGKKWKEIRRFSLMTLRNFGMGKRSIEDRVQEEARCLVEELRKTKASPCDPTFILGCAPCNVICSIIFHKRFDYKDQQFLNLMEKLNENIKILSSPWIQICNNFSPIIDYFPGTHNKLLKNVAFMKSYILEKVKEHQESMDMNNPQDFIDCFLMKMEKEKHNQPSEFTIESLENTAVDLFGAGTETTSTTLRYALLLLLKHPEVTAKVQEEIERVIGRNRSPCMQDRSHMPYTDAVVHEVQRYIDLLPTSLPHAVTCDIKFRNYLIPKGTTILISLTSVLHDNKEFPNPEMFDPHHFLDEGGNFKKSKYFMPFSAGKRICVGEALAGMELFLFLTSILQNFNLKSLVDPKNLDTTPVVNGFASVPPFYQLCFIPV", "assay": "qHTS Assay for Inhibitors and Substrates of Cytochrome P450 2C9 (AID 883); further: nearly all actives have a fitted effect of over 60% in size; further: potency means the concentration at half of the fitted maximal effect", "how_it_was_run": "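CYP2C9 deoxyluciferin hydroxylation, 37C, 60 min with NADPH regeneration; 10nM enzyme, 100uM Luciferin-H (KM). Glo detection reagent stopped reaction; luminescence normalized to sulphaphenazole (57uM) full inhibition.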"}, "[6]": {"molecular_target": "Cytochrome P450 3A4 (Homo sapiens) (UniProt P08684)", "sequence (P08684 whole entry, looked up)": "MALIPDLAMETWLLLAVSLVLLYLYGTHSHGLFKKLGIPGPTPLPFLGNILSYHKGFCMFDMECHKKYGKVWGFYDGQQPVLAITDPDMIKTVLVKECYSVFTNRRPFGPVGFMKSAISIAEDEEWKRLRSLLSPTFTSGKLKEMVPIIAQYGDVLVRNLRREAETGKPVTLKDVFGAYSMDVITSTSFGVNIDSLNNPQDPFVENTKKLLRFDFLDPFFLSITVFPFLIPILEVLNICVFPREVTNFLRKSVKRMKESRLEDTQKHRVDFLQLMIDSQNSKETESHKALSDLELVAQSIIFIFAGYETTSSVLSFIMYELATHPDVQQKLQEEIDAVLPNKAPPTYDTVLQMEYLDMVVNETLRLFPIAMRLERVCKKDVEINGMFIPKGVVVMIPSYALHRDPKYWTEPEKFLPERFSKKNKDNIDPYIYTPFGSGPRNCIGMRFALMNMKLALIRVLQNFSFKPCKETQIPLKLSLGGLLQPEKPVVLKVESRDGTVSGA", "assay": "qHTS Assay for Inhibitors and Substrates of Cytochrome P450 3A4 (AID 884); further: nearly all actives have a fitted effect of over 50% in size; further: potency means the concentration at half of the fitted maximal effect", "how_it_was_run": "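Luminescent readout of luciferin produced by CYP3A4 (20 nM) dealkylation of Luciferin-PPXE, 25 uM (its KM). NADPH-driven reaction ran 60 min at RT after 10 min compound preincubation; data scaled to 57 uM ketoconazole as 100% inhibition.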"}, "[7]": {"molecular_target": "Cytochrome P450 3A4 (Homo sapiens) (UniProt P08684)", "assay": "qHTS Assay for Activators of Cytochrome P450 3A4 (AID 885); further: nearly all actives have a fitted effect of over 65% in size", "how_it_was_run": "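Luminescent readout of luciferin formed from 25 uM Luciferin-PPXE (KM level) by 20 nM CYP3A4 in 200 mM KPO4, with 60 min NADPH-driven reaction at room temperature after 10 min compound exposure. Ketoconazole (57 uM) defined 100% inhibition.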"}, "[8]": {"molecular_target": "Cytochrome P450 2D6 (Homo sapiens) (UniProt P10635)", "sequence (P10635 whole entry, looked up)": "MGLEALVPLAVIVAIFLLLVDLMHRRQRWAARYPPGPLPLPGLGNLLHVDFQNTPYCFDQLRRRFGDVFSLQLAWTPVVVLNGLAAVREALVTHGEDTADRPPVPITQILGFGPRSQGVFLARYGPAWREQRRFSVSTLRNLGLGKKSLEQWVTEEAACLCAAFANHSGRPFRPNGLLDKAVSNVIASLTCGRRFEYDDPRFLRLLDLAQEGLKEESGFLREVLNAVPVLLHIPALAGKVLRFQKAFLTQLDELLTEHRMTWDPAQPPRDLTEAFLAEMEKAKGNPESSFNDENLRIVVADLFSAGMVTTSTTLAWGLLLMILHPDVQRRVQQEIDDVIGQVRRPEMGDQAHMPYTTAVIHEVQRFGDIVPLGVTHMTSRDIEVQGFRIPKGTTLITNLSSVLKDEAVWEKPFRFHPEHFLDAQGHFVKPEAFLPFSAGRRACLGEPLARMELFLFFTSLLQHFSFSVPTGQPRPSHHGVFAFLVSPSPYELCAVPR", "assay": "qHTS Assay for Inhibitors and Substrates of Cytochrome P450 2D6 (AID 891); further: nearly all actives have a fitted effect of over 60% in size; further: potency means the concentration at half of the fitted maximal effect", "how_it_was_run": "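Luminescent read-out of luciferin formed by 5 nM human CYP2D6 demethylating 30 uM Luciferin-ME EGE (Km level) over 60 min at room temperature after NADPH regeneration addition. Data normalized to full inhibition by 1.43 uM quinidine.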"}, "[9]": {"molecular_target": "Cytochrome P450 2C19 (Homo sapiens) (UniProt P33261)", "sequence (P33261 whole entry, looked up)": "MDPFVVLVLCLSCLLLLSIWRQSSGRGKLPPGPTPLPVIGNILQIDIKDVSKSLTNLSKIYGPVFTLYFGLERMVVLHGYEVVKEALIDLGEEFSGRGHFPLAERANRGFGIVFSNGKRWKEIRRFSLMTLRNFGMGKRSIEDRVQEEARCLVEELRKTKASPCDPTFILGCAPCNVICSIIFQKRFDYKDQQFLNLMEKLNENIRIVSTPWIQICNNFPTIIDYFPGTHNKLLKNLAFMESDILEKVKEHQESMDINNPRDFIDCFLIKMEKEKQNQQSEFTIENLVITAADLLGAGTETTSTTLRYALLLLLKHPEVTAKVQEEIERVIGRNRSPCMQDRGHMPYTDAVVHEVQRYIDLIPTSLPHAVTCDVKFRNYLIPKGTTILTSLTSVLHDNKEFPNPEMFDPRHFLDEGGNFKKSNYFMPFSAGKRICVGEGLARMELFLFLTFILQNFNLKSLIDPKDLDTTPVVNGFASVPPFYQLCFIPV", "assay": "qHTS Assay for Inhibitors and Substrates of Cytochrome P450 2C19 (AID 899); further: nearly all actives have a fitted effect of over 60% in size; further: potency means the concentration at half of the fitted maximal effect", "how_it_was_run": "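In 50mM KPO4, the reaction held 5nM enzyme and KM-level (10uM) Luciferin-H EGE; it ran 60 min at 37C after NADPH regeneration and a 10 min compound preincubation. Luminescence values were scaled to 57uM ketoconazole as complete inhibition.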"}, "[10]": {"molecular_target": "Guanine nucleotide-binding protein G(i) subunit alpha-1 (Homo sapiens) (UniProt P63096)", "sequence (P63096 whole entry, looked up)": "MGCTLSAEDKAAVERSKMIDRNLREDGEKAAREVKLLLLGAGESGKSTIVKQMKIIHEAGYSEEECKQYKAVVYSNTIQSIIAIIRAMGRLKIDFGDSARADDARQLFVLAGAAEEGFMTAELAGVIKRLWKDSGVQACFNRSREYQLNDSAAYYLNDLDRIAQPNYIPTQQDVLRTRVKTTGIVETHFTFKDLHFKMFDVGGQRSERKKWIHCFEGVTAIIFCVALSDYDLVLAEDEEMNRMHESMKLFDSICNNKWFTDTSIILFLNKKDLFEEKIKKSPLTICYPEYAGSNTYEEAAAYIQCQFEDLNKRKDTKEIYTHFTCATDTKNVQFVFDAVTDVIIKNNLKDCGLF", "assay": "qHTS Assay for Inhibitors of RGS12 GoLoco Motif Activity (Green Fluorophore) (AID 879);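 further: negative values mean loss of peptide binding seen as reduced polarization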", "how_it_was_run": "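A drop in FITC polarization marked displacement of the FITC-tagged RGS12 GoLoco peptide (10 nM) from Gαi1 (50 nM). Compounds were incubated 10 min at room temperature in Tris pH 7.5 buffer containing 150 mM NaCl, 0.1 mM GDP and 0.05% NP40; unlabeled peptide titration served as control.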"}},
  "note": "Where “and” joins values, the source holds several entries; their conditions need not be identical. Equal values may be shown once. Results filed as inconclusive are left out. A call without a number means that no potency is given here. Calls of active or inactive are those of the source. The call rests on the fitted dose curve; in most records, active means well fitted curve in the direction sought with a large enough effect; inconclusive means small, poorly fitted or top-dose-only effect, or another doubt; inactive means no such curve, though single readings can be large; an effect the other way counts as inactive or inconclusive.",
  "data": [
    {"smiles": "Cc1cc(O)c2c(c1)C(=O)c1cccc(O)c1C2=O", "values": [
      {"measurement": "outcome", "setting": "[1]", "value": "inactive"},
      {"measurement": "outcome", "setting": "[2]", "value": "inactive"},
      {"measurement": "outcome", "setting": "[3]", "value": "inactive"},
      {"measurement": "outcome", "setting": "[4]", "value": "inactive"}
    ]},
    {"smiles": "O=c1c(O)c(-c2ccc(O)c(O)c2)oc2cc(O)ccc12", "values": [
      {"measurement": "Potency", "setting": "[5]", "value": "20 µM (active)"},
      {"measurement": "Potency", "setting": "[6]", "value": "39.8 µM (active)"},
      {"measurement": "outcome", "setting": "[7]", "value": "inactive"},
      {"measurement": "Potency", "setting": "[8]", "value": "inactive"},
      {"measurement": "Potency", "setting": "[9]", "value": "inactive"}
    ]},
    {"smiles": "O=C(O)C=Cc1ccc(Cn2ccnc2)cc1", "values": [
      {"measurement": "outcome", "setting": "[7]", "value": "inactive"},
      {"measurement": "Potency", "setting": "[8]", "value": "0.0794 µM (active)"}
    ]},
    {"smiles": "CCOC(=O)C1=C(C)NC(=S)NC1c1cccc(O)c1", "note": "(centres undefined)", "values": [
      {"measurement": "outcome", "setting": "[7]", "value": "inactive"}
    ]},
    {"smiles": "COc1ccc2c(c1OC)C(=O)OC2[C@H]1c2c(cc3c(c2OC)OCO3)CCN1C", "note": "(some centres undefined)", "values": [
      {"measurement": "outcome", "setting": "[10]", "value": "inactive"},
      {"measurement": "outcome", "setting": "[7]", "value": "inactive"},
      {"measurement": "Potency", "setting": "[8]", "value": "15.8 µM (active)"},
      {"measurement": "Potency", "setting": "[9]", "value": "1.26 µM (active) and 316 nM (active) and 398 nM (active)"}
    ]},
    {"smiles": "Cc1ccc(O)c(C(CCN(C(C)C)C(C)C)c2ccccc2)c1", "note": "(centres undefined)", "values": [
      {"measurement": "Potency", "setting": "[6]", "value": "inactive"}
    ]},
    {"smiles": "CN(C)CC[C@H](c1ccc(Cl)cc1)c1ccccn1", "values": [
      {"measurement": "outcome", "setting": "[10]", "value": "inactive"},
      {"measurement": "Potency", "setting": "[5]", "value": "inactive"}
    ]},
    {"smiles": "Oc1cc2c(cc1O)C1c3ccc(O)c(O)c3OCC1(O)C2", "note": "(centres undefined)", "values": [
      {"measurement": "outcome", "setting": "[7]", "value": "inactive"}
    ]},
    {"smiles": "C[C@@]12C(=O)OC(=O)[C@@]1(C)C1CCC2O1", "values": [
      {"measurement": "Potency", "setting": "[6]", "value": "inactive"}
    ]},
    {"smiles": "OCC(O)C(O)C(O)CO", "note": "(centres undefined)", "values": [
      {"measurement": "Potency", "setting": "[6]", "value": "inactive"}
    ]},
    {"smiles": "COc1ccc([C@@H]2CNC(=O)C2)cc1OC1CCCC1", "values": [
      {"measurement": "Potency", "setting": "[5]", "value": "inactive"},
      {"measurement": "outcome", "setting": "[7]", "value": "inactive"},
      {"measurement": "Potency", "setting": "[8]", "value": "inactive"},
      {"measurement": "Potency", "setting": "[9]", "value": "inactive"}
    ]},
    {"smiles": "COC(=O)C1C2CC3c4[nH]c5cc(OC)ccc5c4CCN3CC2CC(OC(=O)c2cc(OC)c(OC)c(OC)c2)C1OC", "note": "(centres undefined)", "values": [
      {"measurement": "outcome", "setting": "[7]", "value": "inactive"}
    ]},
    {"smiles": "COc1ccc(C(C)=O)c(O)c1", "values": [
      {"measurement": "Potency", "setting": "[6]", "value": "1.26 µM (active)"},
      {"measurement": "outcome", "setting": "[7]", "value": "inactive"}
    ]}
  ]
}
